Values joined by “and” are separate entries in the source; they are usually repeats but may differ in a detail not shown here. Equal entries are not always repeated. Out of some 5,500 compounds screened, about 2,000 (36%) were called active. Not shown: some 18% with an inconclusive outcome. No stated cut-off is given here; in the data, active means normalized growth mostly below about 0.91 (no sharp cut-off); inconclusive means no clear call, values can overlap the other calls; inactive means mostly above about 0.92. The list shows a part of the results.
Test: chemical genetic growth profiling, strain panel (AID 1159580);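 further: tested at 20 µM; growth read once vehicle control cultures reached saturation at 30 °C; 1 = growth at the plate median or of vehicle wells; lower values mean less growth of the strain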
Conditions: growth OD

Measured: normalized growth

COC(=O)C1=C(C)NC(C)=C(C(=O)OCCN(C)Cc2ccccc2)C1c1cccc([N+](=O)[O-])c1 (stereo unspecified)
inactive: S. cerevisiae deletion strains, locus YJR075W, strain HOC1, active compounds read low 0.973 and 0.963 | S. cerevisiae deletion strains, locus YKL009W, strain mrt4, active compounds read low 0.97 | S. cerevisiae deletion strains, locus YKL068W, active compounds read low 0.994 | S. cerevisiae deletion strains, locus YKL085W, strain MDH1 (second series), active compounds read low 0.993 | S. cerevisiae deletion strains, locus YKL085W, strain MDH1, active compounds read low 0.993 | S. cerevisiae deletion strains, locus YKL160W, strain elf1, active compounds read low 0.963 | S. cerevisiae deletion strains, locus YKL190W, strain CNB1, active compounds read low 0.99 | S. cerevisiae deletion strains, locus YKR001C, strain vps1, active compounds read low 1.01 | S. cerevisiae deletion strains, locus YKR026C, strain gcn3, active compounds read low 0.97 | S. cerevisiae deletion strains, locus YKR091W, strain srl3, active compounds read low 0.993 | S. cerevisiae deletion strains, locus YLL001W, strain dnm1, active compounds read low 0.98 | S. cerevisiae deletion strains, locus YLL026W, active compounds read low 0.998 | S. cerevisiae deletion strains, locus YLL041C, strain sdh2, active compounds read low 0.968 | S. cerevisiae deletion strains, locus YLR027C, strain aat2, active compounds read low 0.988 | S. cerevisiae deletion strains, locus YLR039C, strain RIC1, active compounds read low 0.999 | S. cerevisiae deletion strains, locus YLR058C, strain SHM2, active compounds read low 0.963 | S. cerevisiae deletion strains, locus YLR102C, strain apc9, active compounds read low 0.987 | S. cerevisiae deletion strains, locus YLR113W, strain HOG1, active compounds read low 0.93 | S. cerevisiae deletion strains, locus YLR221C, strain rsa3, active compounds read low 0.982 | S. cerevisiae deletion strains, locus YLR258W, strain gsy2, active compounds read low 0.973 | S. cerevisiae deletion strains, locus YLR262C, strain YPT6 (second series), active compounds read low 0.952 | S. cerevisiae deletion strains, locus YLR262C, strain YPT6, active compounds read low 0.947 | S. cerevisiae deletion strains, locus YLR268W, strain sec22, active compounds read low 1 | S. cerevisiae deletion strains, locus YLR320W, strain mms22, active compounds read low 0.986 | S. cerevisiae deletion strains, locus YLR330W, strain CHS5, active compounds read low 0.993 | S. cerevisiae deletion strains, locus YLR342W, strain FKS1 (second series), active compounds read low 0.957 | S. cerevisiae deletion strains, locus YLR342W, strain FKS1, active compounds read low 0.996 | S. cerevisiae deletion strains, locus YLR357W, strain rsc2, active compounds read low 0.965 | S. cerevisiae deletion strains, locus YLR370C, strain arc18, active compounds read low 0.984 | S. cerevisiae deletion strains, locus YLR371W, strain rom2, active compounds read low 0.967 | S. cerevisiae deletion strains, locus YLR384C, strain iki3, active compounds read low 0.98 | S. cerevisiae deletion strains, locus YLR418C, strain cdc73, active compounds read low 0.96 | S. cerevisiae deletion strains, locus YML016C, strain PPZ1, active compounds read low 0.99 | S. cerevisiae deletion strains, locus YML032C, strain rad52, active compounds read low 0.961 | S. cerevisiae deletion strains, locus YML120C, strain ndi1, active compounds read low 1.02 | S. cerevisiae deletion strains, locus YML124C, strain tub3, active compounds read low 0.992 | S. cerevisiae deletion strains, locus YMR058W, strain fet3, active compounds read low 0.993 | S. cerevisiae deletion strains, locus YMR078C, strain ctf18, active compounds read low 0.977 | S. cerevisiae deletion strains, locus YMR125W, strain sto1, active compounds read low 0.978 | S. cerevisiae deletion strains, locus YMR129W, active compounds read low 1 | S. cerevisiae deletion strains, locus YMR205C, strain PFK2, active compounds read low 0.986 | S. cerevisiae deletion strains, locus YMR223W, strain ubp8, active compounds read low 0.978 | S. cerevisiae deletion strains, locus YMR231W, strain pep5, active compounds read low 0.998 | S. cerevisiae deletion strains, locus YMR263W, strain SAP30, active compounds read low 0.988 | S. cerevisiae deletion strains, locus YMR307W, strain GAS1, active compounds read low 0.744 | S. cerevisiae deletion strains, locus YNL067W, strain RPL9B, active compounds read low 0.999 | S. cerevisiae deletion strains, locus YNL071W, strain lat1, active compounds read low 0.97 | S. cerevisiae deletion strains, locus YNL128W, strain TEP1, active compounds read low 0.987 and 1.05 | S. cerevisiae deletion strains, locus YNL153C, strain GIM3, active compounds read low 0.98 | S. cerevisiae deletion strains, locus YNL175C, strain NOP13, active compounds read low 1 | S. cerevisiae deletion strains, locus YNL183C, strain NPR1, active compounds read low 0.923 | S. cerevisiae deletion strains, locus YNL197C, strain WHI3, active compounds read low 1.02 | S. cerevisiae deletion strains, locus YNL209W, strain ssb2, active compounds read low 0.978 | S. cerevisiae deletion strains, locus YNL224C, strain SQS1, active compounds read low 0.993 | S. cerevisiae deletion strains, locus YNL233W, strain BNI4, active compounds read low 0.981 | S. cerevisiae deletion strains, locus YNL248C, strain rpa49, active compounds read low 0.968 | S. cerevisiae deletion strains, locus YNL250W, strain rad50, active compounds read low 0.981 | S. cerevisiae deletion strains, locus YNL271C, strain bni1, active compounds read low 1 | S. cerevisiae deletion strains, locus YNL298W, strain CLA4, active compounds read low 0.996 | S. cerevisiae deletion strains, locus YNL307C, strain MCK1, active compounds read low 0.968 | S. cerevisiae deletion strains, locus YNL322C, strain KRE1 (second series), active compounds read low 0.996 | S. cerevisiae deletion strains, locus YNL322C, strain KRE1, active compounds read low 0.995 | S. cerevisiae deletion strains, locus YNR049C, strain mso1, active compounds read low 0.974 | S. cerevisiae deletion strains, locus YNR052C, strain pop2, active compounds read low 0.999 | S. cerevisiae deletion strains, locus YOL006C, strain TOP1, active compounds read low 1.01 | S. cerevisiae deletion strains, locus YOL012C, strain htz1 0.795 | S. cerevisiae deletion strains, locus YOL147C, strain pex11, active compounds read low 0.99 | S. cerevisiae deletion strains, locus YOR001W, strain rrp6, active compounds read low 0.994 | S. cerevisiae deletion strains, locus YOR061W, strain CKA2, active compounds read low 0.964 | S. cerevisiae deletion strains, locus YOR069W, strain VPS5, active compounds read low 1.01 | S. cerevisiae deletion strains, locus YOR070C, strain gyp1, active compounds read low 0.979 | S. cerevisiae deletion strains, locus YOR080W, strain dia2, active compounds read low 0.979 | S. cerevisiae deletion strains, locus YOR083W, strain WHI5 (second series), active compounds read low 1.01 | S. cerevisiae deletion strains, locus YOR083W, strain WHI5, active compounds read low 1 | S. cerevisiae deletion strains, locus YOR106W, strain vam3, active compounds read low 0.971 | S. cerevisiae deletion strains, locus YOR136W, strain idh2, active compounds read low 0.984 | S. cerevisiae deletion strains, locus YOR144C, strain elg1, active compounds read low 0.999 | S. cerevisiae deletion strains, locus YOR184W, strain ser1, active compounds read low 0.956 | S. cerevisiae deletion strains, locus YOR231W, strain MKK1, active compounds read low 0.969 | S. cerevisiae deletion strains, locus YOR265W, strain rbl2, active compounds read low 0.999 | S. cerevisiae deletion strains, locus YOR270C, strain vph1, active compounds read low 0.939 | S. cerevisiae deletion strains, locus YOR290C, strain snf2, active compounds read low 0.975 | S. cerevisiae deletion strains, locus YOR316C, strain cot1, active compounds read low 0.98 | S. cerevisiae deletion strains, locus YPL051W, strain arl3, active compounds read low 0.979 | S. cerevisiae deletion strains, locus YPL055C, strain LGE1, active compounds read low 0.951 and 0.966 | S. cerevisiae deletion strains, locus YPL078C, strain atp4, active compounds read low 0.995 | S. cerevisiae deletion strains, locus YPL106C, strain sse1, active compounds read low 0.887 | S. cerevisiae deletion strains, locus YPL240C, strain hsp82, active compounds read low 0.985 | S. cerevisiae deletion strains, locus YPL241C, strain CIN2, active compounds read low 0.991 and 0.972 | S. cerevisiae deletion strains, locus YPL256C, strain CLN2, active compounds read low 0.957 | S. cerevisiae deletion strains, locus YPR119W, strain clb2, active compounds read low 0.984 | S. cerevisiae deletion strains, locus YPR141C, strain kar3, active compounds read low 0.982 | S. cerevisiae deletion strains, locus YPR163C, strain tif3, active compounds read low 0.996 | S. cerevisiae deletion strains, locus YPR167C, strain met16, active compounds read low 0.988 | S. cerevisiae deletion strains, strain wtn01, active compounds read low 0.981 | S. cerevisiae strains, strain wild type, active compounds read low 0.998

— PubChem BioAssay AID1159580 (chemical genetic matrix, 2015)
